Screen size: about 310,000 compounds; about 14,000 (4.5%) showed an effect of 50% or more. The effect is printed as a negative number. This excerpt belongs to a sample that is enriched for strong results.
These compounds were tested against human ether-à-go-go-related gene (hERG) potassium channel (human, UniProt Q12809) (assay: primary screen, population patch clamp on CHO cells stably expressing hERG; higher = less effect of the substance).
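Also: peak tail current of the secondary pulse compared with the same well before compound.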

human ether-à-go-go-related gene (hERG) potassium channel, sequence (Q12809 whole entry, looked up): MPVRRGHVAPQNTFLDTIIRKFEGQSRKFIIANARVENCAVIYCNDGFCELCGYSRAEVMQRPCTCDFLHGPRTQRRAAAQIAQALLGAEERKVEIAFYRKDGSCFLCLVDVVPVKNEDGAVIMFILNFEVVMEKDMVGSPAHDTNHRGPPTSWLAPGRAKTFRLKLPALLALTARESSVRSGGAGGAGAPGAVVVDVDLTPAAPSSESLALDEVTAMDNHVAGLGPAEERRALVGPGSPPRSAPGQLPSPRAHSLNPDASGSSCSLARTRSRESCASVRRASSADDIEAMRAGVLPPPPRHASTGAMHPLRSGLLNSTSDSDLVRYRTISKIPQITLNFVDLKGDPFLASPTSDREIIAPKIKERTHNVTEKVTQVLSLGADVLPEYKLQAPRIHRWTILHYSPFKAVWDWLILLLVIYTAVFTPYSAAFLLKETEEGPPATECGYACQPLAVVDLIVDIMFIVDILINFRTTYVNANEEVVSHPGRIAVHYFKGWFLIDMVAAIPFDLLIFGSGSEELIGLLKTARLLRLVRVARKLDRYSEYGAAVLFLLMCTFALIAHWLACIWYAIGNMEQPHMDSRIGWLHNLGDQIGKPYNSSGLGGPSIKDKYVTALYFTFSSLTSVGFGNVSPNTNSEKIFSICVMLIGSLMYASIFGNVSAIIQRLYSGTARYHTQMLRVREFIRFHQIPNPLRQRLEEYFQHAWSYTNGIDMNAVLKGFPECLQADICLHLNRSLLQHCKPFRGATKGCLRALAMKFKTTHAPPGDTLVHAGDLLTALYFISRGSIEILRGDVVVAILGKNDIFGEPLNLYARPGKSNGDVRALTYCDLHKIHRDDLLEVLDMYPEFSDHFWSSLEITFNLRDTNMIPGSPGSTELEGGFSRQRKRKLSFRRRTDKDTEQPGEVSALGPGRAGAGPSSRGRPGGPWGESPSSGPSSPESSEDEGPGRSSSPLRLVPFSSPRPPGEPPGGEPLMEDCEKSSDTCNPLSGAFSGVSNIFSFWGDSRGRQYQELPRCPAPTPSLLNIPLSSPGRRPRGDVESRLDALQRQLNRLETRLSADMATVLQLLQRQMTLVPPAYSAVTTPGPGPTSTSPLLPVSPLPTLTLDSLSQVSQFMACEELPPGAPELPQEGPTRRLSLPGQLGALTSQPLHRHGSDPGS

SMILES | hERG current change (%, negative = inhibition) at 10uM
O=C(NC1CCCC1)C(c1ccncc1)N(Cc1ccccc1)C(=O)Cc1cccs1 (stereo not shown) | -14.1%
Cn1c(-c2sc3cc(C(F)(F)F)cnc3c2-c2ccccc2)n[nH]c1=S | 20.1%
O=C(NCC1CCCO1)/C(=C\c1cccc([N+](=O)[O-])c1)NC(=O)c1ccccc1 (stereo not shown) | -33%
C=CCN(CC(=O)NCc1ccc(OC)cc1)C(=O)c1csnn1 | -16.7%
CCCN1CCC(NC(=S)Nc2ccc([N+](=O)[O-])cc2)CC1 | -52.6%
O=C(c1cc(F)ccc1F)C1CCCN(Cc2ccc3nonc3c2)C1 (stereo not shown) | -12%
CCN(CC(=O)NCc1ccc(F)cc1)C(=O)c1ccc(COc2ccccc2)cc1 | -47.9%
Cc1ccc(C)c(NC(=O)c2nnn(Cc3ccccc3)c2N)c1 | -6.11%
COc1cc(OC)cc(C(=O)NNC(=O)c2cc(S(=O)(=O)N3CCOCC3)ccc2F)c1 | -1.89%
Cc1cc(N2CCN(C)CC2)nc(-c2ccccc2O)n1 | -41.9%
c1ccc2c(c1)NC(c1ccncc1)n1c-2nc2ccccc21 (stereo not shown) | -66.2%
C=CCNC(=O)CSc1nc2ccccc2c(=O)n1CCc1ccc(OC)c(OC)c1 | -15.4%
Cc1cccc(NC(=O)CN2C(=O)N/C(=C\c3ccc(N4CCOCC4)cc3)C2=O)c1 | 9.92%
COc1ccccc1CNC(=O)Cn1ccc2cc(S(=O)(=O)N3CCCC3)ccc21 | -3.32%
COc1ccc(C(=O)N2CCN(C(=O)Cc3ccccc3)CC2)cc1OC | 5.3%
CCCC1(C(=O)OCC)NC(c2ccc(N(C)C)cc2)C2C(=O)N(c3ccc(F)cc3)C(=O)C21 (stereo not shown) | -8.18%
O=C1NC(=S)S/C1=C/c1ccc(Oc2cnccn2)cc1 | 20%
COc1cc(N(C)C)c([N+](=O)[O-])cc1C(=O)N1CCN(Cc2ccccc2)CC1 | 9.99%
CCN1CCN(c2ccc(S(=O)(=O)N3CCCCC3)cc2NC(=O)c2ccc([N+](=O)[O-])o2)CC1 | -75.9%
Cn1c(SCc2ccc(Cl)cc2)nnc1-c1ccc2nonc2c1 | 0.685%
Cc1cc(C)cc(OCC(=O)O/N=C(\N)c2ccccn2)c1 | -6.54%
C/C=C/c1ccc(OCCCNCC(C)O)c(OC)c1 (stereo not shown) | -29.2%
CCc1ccccc1NC(=O)c1ccccc1N1C(=O)C2C3C=CC(C3)C2C1=O (stereo not shown) | 18.3%
CCOC(=O)c1cnc2c(Cl)c(Cl)ccc2c1NCCN1CCOCC1.Cl | 14.3%
c1cc(CNCCc2ccc3c(c2)OCO3)ccn1 | 18.3%

— article PMC4336329 (PLoS ONE, 2015)
